Screening results (PubChem BioAssay)
The list is not random: actives were taken first. Their share in the collection is about 19%.
TDP1 cell CPT = DT40-hTDP1 cell growth loss with CPT | chicken DT40 Tdp1-/-;hTDP1 cells + 20 nM CPT, ATP luminescence, 48 h | Potency, µM (top dose mostly 46.2 µM), for inactives: top-dose activity change, negative = growth inhibition, actives largely listed as inhibitors | actives 12% (n = 420,000); note: nearly all actives have a fitted effect of over 55% in size
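Chicken DT40 Tdp1-/- cells stably complemented with human TDP1 were seeded at 400 cells/well in medium containing 20 nM camptothecin, exposed to pin-transferred compounds, and grown at 37 °C for at least 48 hr. Viability was read as ATP luminescence.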
KB-V1 cytotox = kills drug-selected multidrug resistant KB-V1 cells. KB-V1 MDR cells viability, CellTiter-Glo, 72 h. Potency, µM (doses to about 46.1 µM), usual class: cytotoxic. actives 3.4% (n = 400,000). AID 1347076; note: nearly all actives have a fitted effect of over 60% in size
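KB-V1 cells (P-gp-expressing MDR subline of KB-3-1) in phenol-red-free DMEM with 10% FBS were exposed to library compounds over a concentration series for 72 h at 37 degrees C. Viability read by CellTiter-Glo luminescence; concentration-effect curves fitted after normalization.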
KB-3-1 tox = kills parental KB-3-1 adenocarcinoma cells. KB-3-1 viability, CellTiter-Glo ATP luminescence, 72 h. Potency, µM (doses to about 46.1 µM), hits mostly cytotoxic. actives 1.4% (n = 400,000); note: nearly all actives have a fitted effect of over 60% in size
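Parental KB-3-1 viability, qHTS format: 72 h compound exposure, 37 °C; CellTiter-Glo; media-only wells and DMSO plates as controls; concentration-effect fits on corrected data.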
HT1080 IDH1KD tx = HT-1080 IDH1 knockdown cell toxicity (counter line); AID 686971; Potency, µM (top dose mostly 46.1 µM), without a hit: at the highest dose activity, negative = toxicity, hits mostly cytotoxic; actives 2% (n = 360,000); HT-1080 IDH1 knockdown viability, ATP luminescence, 48 h;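 note: 0% = DMSO wells and -100% = cell-free medium wells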
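IDH1KD HT-1080 cells, 750/well, RPMI + 5% FBS; compound pinned after 2 h settling; 48 h, 37 °C; CellTiter-Glo luminescence; % activity normalised to DMSO and no-cell wells; curves fitted, classed by r2 and efficacy.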
DT40 TDP1 no CPT = qHTS for Inhibitors of human tyrosyl-DNA phosphodiesterase 1 (TDP1): qHTS in cells in absence of CPT | DT40 Tdp1-/- hTDP1 cells, no CPT, ATP luminescence, 48 h | Potency, µM (doses to about 46.2 µM), for the others: top-dose activity change, negative = growth inhibition, usual class: inhibitors | actives 15% (n = 420,000) | AID 686978, 2013; note: nearly all actives have a fitted effect of over 55% in size
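Camptothecin absent (DMSO only). Human TDP1-complemented DT40 knockout cells, 400 cells/well, 37 °C for minimum 48 hr; ATP measured via CellTiter-Glo, 30 min dark incubation, luminescence.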
HT1080-NT tox = kills 2HG-producing HT-1080-NT fibrosarcoma cells. AID 686970. actives 1.6% (n = 360,000). HT-1080-NT fibrosarcoma viability, CellTiter-Glo ATP luminescence, 48 h. Potency, µM (doses to about 46.1 µM), inactives show at the top dose activity, negative = less viability, hits mostly cytotoxic;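 note: NT is the 2HG producing partner of a matched IDH1 knockdown line; 0% = DMSO-treated cells and -100% = media-only wells without cells; nearly all actives have a fitted effect of over 55% in size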
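Compounds were tested in concentration-response format on HT-1080-NT cells for 48 hours at 37 degrees C. Cell viability came from CellTiter-Glo luminescence; curves were classified by r2, response magnitude and activity.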
* marks the source's active call; other numbers are inactive results; i = inactive; u = inconclusive; x = no result shown; [ ] = dose if it differs, or a comment. Calls come from the whole dose curve; as a rule, active = well fitted curve in the direction sought with a large enough effect; inconclusive = small, poorly fitted or top-dose-only effect, or another doubt; inactive = no such curve, though single readings can be large; an effect the other way counts as inactive or inconclusive. Unless noted, % is set by controls: 0 for no effect and ±100 for the full control effect; potency is the fitted concentration of half-maximal effect.

SMILES | TDP1 cell CPT | KB-V1 cytotox | KB-3-1 tox | HT1080 IDH1KD tx | DT40 TDP1 no CPT | HT1080-NT tox
Cc1ccccc1OCC(=O)OCC(=O)NCc1ccccc1Cl | -15% | i | i | 0% | -1% | 8%
CC(=O)N1CCN(c2ccc(Oc3ccc([N+](=O)[O-])c(C(F)(F)F)c3)cc2)CC1 | 12µM* | 5.2µM* | u | -29% | 2.9µM* | u
CCC(C)c1ccccc1N1CC(C(=O)N2CCN(c3ccccc3)CC2)CC1=O (centres undefined) | 15µM* | u | i | -13% | 23µM* | -12%
NC(=O)C1CCN(C2=C(NS(=O)(=O)c3ccc(Cl)cc3)C(=O)c3ccccc3C2=O)CC1 | 16µM* | i | i | -10% | u | -12%
Cc1ccc(NC(=O)C(=O)c2cc(C)n(-c3ccc(F)cc3)c2C)cc1C | u | i | i | x | 21µM* | x
COc1ccc(C(=O)NCC(c2ccco2)N2CCc3ccccc3C2)c(OC)c1 (centres undefined) | 23µM* | u | i | -16% | 8.2µM* | -11%
CN(CCO)c1c2c(nc3cc(-c4cccc(F)c4)nn13)CCCC2 | u | i | i | -7% | 21µM* | -22%
O=C(Nc1c[nH]c(=O)[nH]c1=O)c1cccc([N+](=O)[O-])c1 | u | i | i | -1% | -11% | -7%
Cc1cc(C)nc(SCC(=O)NN=C2CCCC2)n1 | u | i | i | 9% | 21µM* | 8%
C/C(=N\OC(=O)Nc1ccc(Cl)cc1)c1ccc(F)c(F)c1 | 2% | u | i | -25% | u | -15%
COC(=O)c1cc2sc(C)cc2n1CC(=O)Nc1ccc(C)cc1Cl | u | i | i | x | u | x
S=C(Nc1ccc(Cl)cc1)Nc1cccc2cnccc12 | u | i | i | -8% | 23µM* | -16%
Cc1ncc(C)c2c([N+](=O)[O-])cccc12 | -8% | i | i | 5% | 23µM* | 12%
COc1ccccc1CN1CCC2(CC1)CCN(C(=O)c1c(C)noc1C)CC2 | 3% | x | x | x | -4% | x
Cc1ccc(C)n1-c1ccc(C(=O)NC2CCN(Cc3ccccc3)CC2)cc1 | u | 2.3µM* | u | -11% | 21µM* | 0%
Cc1cccnc1NC1CCCCC1 | -4% | i | i | -4% | 2% | -6%
OC(CN1CCN(c2ccccn2)CC1)Cn1c2ccc(Cl)cc2c2cc(Cl)ccc21 (centres undefined) | u | u | u | 16µM* | u | u
O=C(Oc1ccc(Br)cc1C(=O)/C=C/c1ccccc1F)c1ccco1 | 21µM* | i | i | u | 16µM* | u
COc1cccc(Oc2ccc(S(=O)(=O)N3CCCC3)cc2[N+](=O)[O-])c1 | u | i | i | -1% | -27% | -5%
N#Cc1ccc(-c2cccs2)nc1SCc1c(F)cccc1Cl | 0.82µM* | u | u | x | 0.65µM* | x
CC(=O)N1CCC2(CC1)CN(c1ccccc1)C2 | u | x | x | x | -21% | x
COc1ccc(NC(=O)c2ccccc2NC(=O)c2ccco2)cc1 | u | u | i | -17% | u | -7%
Cc1cccc(Cn2c(C)c(CNC3CCCCC3)c(C(=O)O)c2C)c1 | -3% | u | i | x | -12% | x
Cc1cc2c(cc1C)CSC(c1ccccc1OC(=O)C(C)C)SC2 | u | i | i | 7% | 11µM* | 1%
CCN(CC)CCCNC(=O)c1cn(CC)c2ccc(S(=O)(=O)N(C)C3CCCCC3)cc2c1=O | -1% | u | i | -1% | 6% | -8%
SMILES | TDP1 cell CPT | KB-V1 cytotox | KB-3-1 tox | HT1080 IDH1KD tx | DT40 TDP1 no CPT | HT1080-NT tox
O=C(Cn1c(=O)n(Cc2nc(-c3ccccc3)no2)c(=O)c2ccccc21)Nc1cccc(Cl)c1 | u | i | i | x | u | x
COc1ccc(OCC(=O)Nc2c(C)ccc3nsnc23)cc1 | -24% | i | i | -1% | -26% | -1%
Oc1ccc(Br)cc1-c1ccnn1-c1ccccc1 | 21µM* | u | u | 7.3µM* | 10µM* | u
COc1ccccc1CNc1nc(Nc2ccccc2-n2cccn2)c2sccc2n1 | 15µM* | u | i | u | 16µM* | u
CCOC(=O)C(NC(=O)c1ccc(Cl)cc1Cl)(Nc1ccc(C)cc1)C(F)(F)F (centres undefined) | 23µM* | i | i | -6% | 16µM* | -2%
CCNC(=O)C1(C)CCCN(Cc2csc(-c3ccc(Cl)cc3)n2)C1 (centres undefined) | -109% | i | u | u | -103% | 0.46µM*
O=C1NC(=O)[C@@]2(CCOc3ccc(F)cc32)N1 | -2% | x | x | x | -4% | x
CC1(C(=O)NS(=O)(=O)c2ccc3c(c2)CCO3)CCN1C(=O)Cc1ccc(-c2ccccc2)cc1 (centres undefined) | -4% | i | i | -2% | -9% | 1%
CCOc1cc(/C=N\NC(=O)c2ccc(NC(=O)CC)cc2)ccc1OC(=O)c1ccccc1 | 18µM* | u | u | 2% | u | -5%
CCOC(=O)c1c(C)oc2ncnc(Nc3ccc(F)cc3Cl)c12 | 3% | i | i | x | -17% | x
O=C(CN1CCCN(Cc2ccc(F)cc2Cl)C1=O)NCc1ccccc1 | u | i | i | -3% | u | 0%
CC1CCN(c2[nH]c(=S)c(C#N)c3c2CCCC3)CC1 | u | i | i | 10% | u | 8%
CCOC(=O)c1ccc2c(c1)nc(SCc1cn3ccsc3n1)n2CC | u | u | i | -10% | 16µM* | -13%
